TDP1 inh – inhibitors of human tyrosyl-DNA phosphodiesterase TDP1; recombinant TDP1, AlphaScreen DNA substrate cleavage; Potency, µM (highest dose often 130 µM), inactives show at the highest dose activity change, negative = inhibition, actives largely listed as inhibitors; 0.28% of 350,000 active; note: nearly all actives have a fitted effect of over 40% in size
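Enzyme-compound mixtures sat 15 min at room temperature, followed by a 5 min reaction with 15 nM final substrate and 10 min with AlphaScreen beads. Recombinant human Tdp1 was used at 1 nM final.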
GCN5L2 inh – GCN5L2 (KAT2A) acetyltransferase inhibition; 0.21% of 390,000 active; Potency, µM (titrated, usually from 58.9 µM), without a hit: top-dose activity change, negative = inhibition, actives largely listed as inhibitors; GCN5L2 HAT assay, ThioGlo1 CoA-SH fluorescence
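Preincubate 20nM GCN5L2 with compound 15 min, RT → add 50uM ThioGlo1 + 75uM H3(1-25) + 70uM acetyl-CoA → read fluorescence 0 and 20 min. Primary qHTS; fluorescent artifacts likely.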
DT40 TDP1 CPT – growth inhibition of DT40 Tdp1-/-;hTDP1 cells with camptothecin (screen for TDP1 inhibitors) | chicken DT40 Tdp1-/-;hTDP1 cells + 20 nM CPT, ATP luminescence, 48 h | Potency, µM (doses to about 46.2 µM), for the others: at the highest dose activity change, negative = growth inhibition, most hits filed as inhibitors | 12% of 420,000 active | AID 686979; note: nearly all actives have a fitted effect of over 55% in size
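Cell growth measured by CellTiter-Glo luminescence after a minimum 48 h, 37 C compound exposure with 20 nM CPT in Tdp1-knockout DT40 cells stably expressing hTDP1, seeded 400/well; qHTS titration format.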
TDP1 cell noCPT – qHTS for Inhibitors of human tyrosyl-DNA phosphodiesterase 1 (TDP1): qHTS in cells in absence of CPT; DT40 Tdp1-/- hTDP1 cells, no CPT, ATP luminescence, 48 h; Potency, µM (titrated, usually from 46.2 µM), for the others: at the highest dose activity change, negative = growth inhibition, actives largely listed as inhibitors; 15% of 420,000 active; note: nearly all actives have a fitted effect of over 55% in size
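A cellular qHTS used chicken DT40 cells lacking endogenous Tdp1 but carrying stably transfected human TDP1. Compounds were applied without camptothecin, and cell growth kinetics were judged by ATP-dependent luminescence after ≥48 hr.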
VDR inhibitor – inhibitors of human vitamin D receptor | VDR-SRC2-3 peptide fluorescence polarization, 2 h | Potency, µM, for the others: max response, negative = inhibition, actives largely listed as inhibitors | 0.93% of 400,000 active | AID 504847
Target sequence (P11473 whole entry, looked up): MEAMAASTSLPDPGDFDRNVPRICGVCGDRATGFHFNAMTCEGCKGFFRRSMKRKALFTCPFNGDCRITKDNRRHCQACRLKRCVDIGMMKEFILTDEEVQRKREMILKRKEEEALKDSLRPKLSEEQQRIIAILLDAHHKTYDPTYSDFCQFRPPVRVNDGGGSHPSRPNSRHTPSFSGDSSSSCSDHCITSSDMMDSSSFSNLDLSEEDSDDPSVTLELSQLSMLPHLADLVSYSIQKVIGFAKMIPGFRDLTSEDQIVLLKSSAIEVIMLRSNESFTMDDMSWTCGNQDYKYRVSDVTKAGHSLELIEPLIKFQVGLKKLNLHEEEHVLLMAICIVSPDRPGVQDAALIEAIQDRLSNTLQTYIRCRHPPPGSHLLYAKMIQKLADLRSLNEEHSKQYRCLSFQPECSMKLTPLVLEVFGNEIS
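Inhibition of the VDR/SRC2-3 peptide interaction is quantified by fluorescence polarization. Compounds (23 nl, pintool) incubate with the reagents for 2 hours at ambient room temperature.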
PLK1 PBD inh – inhibitors of human PLK1 polo-box domain binding; 2.8% of 360,000 active; Potency, µM, for the others: max response, negative = inhibition, actives largely listed as inhibitors; P53350; Plk1 PBD binding of FITC phosphopeptide, fluorescence polarization; note: series mostly up to about 57 µM; nearly all actives have a fitted effect of over 65% in size
An asterisk follows results filed as active; ? = inconclusive; . = not tested or not shown; [ ] = remark or other dose. Only some compounds are listed: those with a hit (about 18% of all), similar ones and a draw of the others. Calls come from the whole dose curve; as a rule, active = well fitted curve in the direction sought with a large enough effect; inconclusive = small, poorly fitted or top-dose-only effect, or another doubt; inactive = no such curve, though single readings can be large; an effect the other way counts as inactive or inconclusive. % is set by controls: 0 for no effect and ±100 for the full control effect; potency is the fitted concentration of half-maximal effect.

SMILES	TDP1 inh	GCN5L2 inh	DT40 TDP1 CPT	TDP1 cell noCPT	VDR inhibitor	PLK1 PBD inh
Cc1ccc([C@H]2C[C@H](O)[C@@H](n3cc(-c4ccc(F)cc4)nn3)CN2Cc2cccs2)cc1	.	.	?	16µM*	.	9%
CCOC(=O)c1c(-c2ccc(OC)cc2)oc2c1C(OC(C)=O)CCC2 (stereo unspecified)	.	.	?	21µM*	.	-12%
CCCCCCCCCCCCCCCC(=O)OC(C)C	-4%	-16%	-1%	-3%	2%	.
CC(OC(=O)c1ccc(S(=O)(=O)N2CCCCC2)cc1)C(=O)NC1CCCCC1C (stereo unspecified)	.	-5%	-17%	-5%	3%	3%
Cc1cc(C)cc(-n2ccn(CC(=O)Nc3ccccc3F)c(=O)c2=O)c1	-6%	-9%	0%	-4%	-17%	.
O=C(NCC(=O)N1CCCC1)NN=Cc1ccccc1O	.	.	?	?	.	-1%
Cc1nc(SCC(=O)NC(C)c2ccccc2)c2oc3ccccc3c2n1 (stereo unspecified)	6%	-2%	16µM*	21µM*	-1%	-5%
COc1ccccc1N/C(=N/S(=O)(=O)c1ccc(C)cc1)c1ccccc1	8%	-1%	?	18µM*	-1%	-14%
O=C(OCc1cc(=O)n2nc(-c3cccs3)sc2n1)c1ccc(F)cc1	-1%	-2%	-19%	-15%	-10%	.
COc1ccccc1C(=O)NC(=O)CSc1nnc(SC)s1	.	-1%	4%	9%	10%	-6%
CC(C)(C)NS(=O)(=O)c1ccc(NS(C)(=O)=O)cc1	-6%	-10%	-16%	-1%	2%	-7%
Cc1cc(C)c2c(c1)cc(C)c1nnc(SCC(=O)Nc3ccccc3N3CCOCC3)n12	3%	39%	?	?	-18%	-2%
CCCOc1ccc(C2C(=O)N(C3CCC(C)CC3)CC(=O)N2Cc2cccc(OC)c2)cc1OC (stereo unspecified)	10%	-9%	?	?	6%	.
Cc1cc(C)n(-c2cc(N3CCN(S(=O)(=O)c4ccc(Cl)cc4)CC3)ccc2[N+](=O)[O-])n1	3%	-9%	7.3µM*	6.5µM*	-14%	1%
O=C(Nc1ccc2nc(SCC(=O)N3CCOCC3)sc2c1)c1cccc(F)c1	5%	-4%	23µM*	21µM*	17%	.
Cc1cccc(N2CCN(S(=O)(=O)c3ccc4c(c3)NC(=O)CS4)CC2)c1C	2%	-26%	?	?	-14%	27µM*
O=C1CCC/C1=c1\s/c(=C\c2cccnc2)c(=O)n1-c1ccccc1	6%	-6%	?	16µM*	24%	-6%
COc1cccc(OC)c1CC1SC(=O)NC1=O (stereo unspecified)	-2%	-2%	-4%	-25%	0%	-5%
COc1ccc(CCC(=O)OCC(=O)NCc2ccccc2)cc1	0%	1%	-11%	-3%	-15%	3%
COc1ccc(C2CC(c3cccs3)=NN2C(=S)Nc2ccccc2)cc1OC (stereo unspecified)	5%	2%	2%	-5%	-8%	-5%
Cc1ccc(C2(CCN)CCOC(C(C)C)C2)cc1 (stereo unspecified)	1%	2%	23µM*	?	1%	-7%
CCCC(=O)C1=C(O)C(C(=O)OC)C(C)(C)CC1=Nc1cccc2ccccc12 (stereo unspecified)	3%	-14%	?	23µM*	9%	1%
O=C(Nc1ccc(Cl)cc1)c1ccc(-n2cccn2)c([N+](=O)[O-])c1	6%	-23%	23µM*	15µM*	-16%	1%
CCOc1ccc(C(=O)N2CCc3cc(OC)c(OC)cc3C2COc2ccc3c(C)cc(=O)oc3c2)cc1OCC (stereo unspecified)	3%	-9%	?	?	-14%	.
O=C(NCc1ccco1)/C(=C/c1cccc(C(F)(F)F)c1)c1nc2ccccc2[nH]1	8%	32%	9.2µM*	5.8µM*	-13%	-5%
SMILES	TDP1 inh	GCN5L2 inh	DT40 TDP1 CPT	TDP1 cell noCPT	VDR inhibitor	PLK1 PBD inh
O=C(COc1ccc(Cl)cc1)Nc1ccc(-c2nc3ccccc3s2)c(O)c1	4%[12.3 µM]	24%	?	18µM*	-4%	.
Cc1c(C(=O)N2CCN(c3ccccc3)CC2)sc2ncnc(N3CCC(C)CC3)c12	2%	-4%	.	.	.	.
CCOc1ccc(CONS(=O)(=O)c2ccc(NC(C)=O)cc2)cc1Cl	8%	-7%	?	9.2µM*	7%	0%
O=C(c1noc2c1CCCC2)N1CCc2c([nH]c3ccccc23)C1c1ccccn1 (stereo unspecified)	5%	-6%	?	?	-10%	0%
COc1ccccc1N(CC(=O)NCC1CCCO1)C(=O)CNS(=O)(=O)c1ccccc1 (stereo unspecified)	3%	3%	-3%	4%	2%	-5%
O=C(c1ccco1)N1CCC(c2nc3c(nnn3Cc3ccccc3Cl)c(=O)[nH]2)CC1	-2%	1%	?	?	0%	-8%
CN(C1CCCCC1)S(=O)(=O)c1ccc(F)c(C(=O)Nc2ccc(C(F)(F)F)cc2)c1	8%	-5%	23µM*	21µM*	14%	.
CCc1cc(C(C)=O)c(O)cc1OCCCCCC(C)(C)c1nn[nH]n1	6%	.	.	.	.	.
CCCCCCCCN1C(=O)[C@H](CC(=O)N2CCN(C(=O)c3ccco3)CC2)C[C@@]2(C(=O)OC)CC(C)(C)CC=C12	.	.	12µM*	15µM*	.	0%
CC(/C=C1\SC(=S)N(NS(=O)(=O)c2ccccc2)C1=O)=C\c1ccccc1	.	-17%	-1%	-11%	?	0%
CCN(CC)C(=O)C1=C(C)N(Cc2ccc(C(C)(C)C)cc2)C(=O)C(CC(=O)NC2CCCCC2)C1 (stereo unspecified)	.	.	15µM*	12µM*	.	1%
Cc1nn2c(-c3ccco3)ccnc2c1-c1ccc(F)cc1	3%	1%	-18%	-16%	18%	.
CC(c1ccccc1)N(CCC(c1ccccc1)C1CCOC(C)(C)C1)C(=O)c1ccco1 (stereo unspecified)	-2%	-5%	?	18µM*	7%	-4%
COc1cccc2cc(C(=O)C3=C(O)C(=O)N(Cc4ccco4)C3c3cccnc3)oc12 (stereo unspecified)	0%	-10%	?	23µM*	?	-19%
C=CCC[C@H](Cc1ccc(F)cc1)C(=O)O[C@H](CNC(=O)[C@@H](CC=C)CC(=O)N(CCO)Cc1ccccc1)c1ccccc1	0%	-20%	?	23µM*	10%	0%

Screening results (PubChem)
